Screens deposited in PubChem by National Center for Advancing Translational Sciences (NCATS).
EPAC1 antagonist: antagonists of human EPAC1; 0.14% of 360,000 active; Potency, µM (doses to about 115 µM), usual class: inhibitors; AID 720709; EPAC1 GEF assay, Rap1b-BODIPY-GDP exchange fluorescence; O95398; also: nearly all actives have a fitted effect of over 50% in size
EPAC2 antag: EPAC2 (human) antagonism; Q8WZA2; EPAC2 GEF exchange of Rap1B-BODIPY-GDP, fluorescence; Potency, µM (series often up to 114 µM), usual class: inhibitors; 0.18% of 360,000 active; also: nearly all actives have a fitted effect of over 45% in size
Target sequence (Q8WZA2 whole entry, looked up): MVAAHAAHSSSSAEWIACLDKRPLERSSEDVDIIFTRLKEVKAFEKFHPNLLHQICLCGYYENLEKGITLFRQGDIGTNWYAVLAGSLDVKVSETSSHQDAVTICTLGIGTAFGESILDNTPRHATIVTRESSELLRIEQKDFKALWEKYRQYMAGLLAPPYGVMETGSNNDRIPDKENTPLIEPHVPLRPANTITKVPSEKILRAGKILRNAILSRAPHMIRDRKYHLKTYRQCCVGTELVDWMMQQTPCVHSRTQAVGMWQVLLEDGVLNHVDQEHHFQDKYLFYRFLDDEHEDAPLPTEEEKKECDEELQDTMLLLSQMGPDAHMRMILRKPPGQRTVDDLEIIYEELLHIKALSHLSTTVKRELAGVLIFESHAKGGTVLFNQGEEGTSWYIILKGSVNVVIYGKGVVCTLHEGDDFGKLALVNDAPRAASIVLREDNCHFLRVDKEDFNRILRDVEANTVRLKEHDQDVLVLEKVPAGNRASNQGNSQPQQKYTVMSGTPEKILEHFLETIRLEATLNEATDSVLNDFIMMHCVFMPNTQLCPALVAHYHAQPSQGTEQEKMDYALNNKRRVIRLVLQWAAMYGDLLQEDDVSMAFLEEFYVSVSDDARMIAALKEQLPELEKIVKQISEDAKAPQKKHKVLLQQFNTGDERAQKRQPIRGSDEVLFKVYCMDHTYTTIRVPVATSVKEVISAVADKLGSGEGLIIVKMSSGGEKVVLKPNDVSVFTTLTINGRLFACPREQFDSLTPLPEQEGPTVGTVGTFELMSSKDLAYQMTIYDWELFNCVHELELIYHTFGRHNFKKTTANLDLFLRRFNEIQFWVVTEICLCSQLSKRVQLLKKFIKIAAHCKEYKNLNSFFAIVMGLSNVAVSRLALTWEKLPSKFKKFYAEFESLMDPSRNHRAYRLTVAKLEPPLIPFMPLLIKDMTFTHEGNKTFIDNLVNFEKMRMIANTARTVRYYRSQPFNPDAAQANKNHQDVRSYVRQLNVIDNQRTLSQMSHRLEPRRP
EPAC1 ag: EPAC1 (human) agonism; O95398; EPAC1 agonist qHTS, biochemical assay; response scale: 100% = response to 6.5 mM cAMP; Potency, µM (series often up to 154 µM), actives largely listed as activators; 0.073% of 360,000 active; AID 720707; also: nearly all actives have a fitted effect of over 60% in size
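Nucleotide exchange assay: 100 nM EPAC1 with 250 nM Rap1B loaded with BODIPY-GDP and 50 uM GDP, room temperature. Fluorescence (480/540 nm) read every 5 min for 30 min; signal change normalized to 6.5 mM cAMP as full agonist.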
USP1-UAF1 inh: blocks the human USP1/UAF1 deubiquitinase complex | 0.23% of 390,000 active | recombinant USP1/UAF1, Ub-Rhodamine cleavage fluorescence | AID 743255 | O94782 | Potency, µM (highest dose often 57.1 µM), actives largely listed as inhibitors; also: nearly all actives have a fitted effect of over 60% in size
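1 nM enzyme complex + cpd, 15 min RT; start with Ub-Rho 150nM final; kinetic fluorescence ex 480/em 540, 6 reads q60 s. Buffer 50mM HEPES pH 7.8, 0.5mM EDTA, 0.1 mg/ml BSA, 1mM TCEP, 0.01% Tween-20.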
ALOX12 inh: blocks human arachidonate 12S-lipoxygenase. P18054. Potency, µM (titrated, usually from 108 µM), hits mostly inhibitors. AID 1671190. purified 12hLO, xylenol orange hydroperoxide absorbance. 1.1% of 580,000 active
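Hydroperoxide product was detected by ferrous iron/xylenol orange as the 573 to 405 nm absorbance ratio. Arachidonic acid at 40 uM (final) was turned over for 30 min at room temperature by 150 nM human 12hLO, pH 7.0 Hepes buffer, after 15 min compound preincubation.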
EPAC2 agonist: agonists of human EPAC2 (RAPGEF4); EPAC2 activation, biochemical qHTS; response scale: 100% = 6.5 mM cAMP response; Potency, µM (series often up to 154 µM), usual class: activators; 0.079% of 360,000 active; AID 720711; also: nearly all actives have a fitted effect of over 50% in size
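Readout is BODIPY fluorescence (480 nm excitation, 540 nm emission), which falls as labeled GDP is exchanged off Rap1B. EPAC2 at 100 nM acted on 250 nM RAP1B-BODIPY-GDP with 50 uM GDP present.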
Hits are given with their value; [ ] = remark or other dose. In the library only some 1.3% were active in any assay of this set; here they are far more common. Calls follow the shape of the dose curve; as a rule, active = well fitted curve in the direction sought with a large enough effect; inconclusive = small, poorly fitted or top-dose-only effect, or another doubt; inactive = no such curve, though single readings can be large; an effect the other way counts as inactive or inconclusive.

For CCc1ccc(-c2nc3cc(NC(=O)c4ccc([N+](=O)[O-])o4)ccc3o2)cc1 the results were ALOX12 inh inactive.
`O=C(NCc1ccccc1C(F)(F)F)c1cccc2c1C(=O)c1ccc(N3CCCCC3)cc1S2(=O)=O` gave EPAC1 antagonist inactive, EPAC2 antag inactive, EPAC1 ag inactive, USP1-UAF1 inh inconclusive, ALOX12 inh inactive and EPAC2 agonist 100µM.
For O=C(NC1CCCC1)c1cccc2c1C(=O)c1ccc(N3CCCCC3)cc1S2(=O)=O the results were EPAC1 antagonist inactive, EPAC2 antag inactive, EPAC1 ag inconclusive, USP1-UAF1 inh inconclusive, ALOX12 inh inactive and EPAC2 agonist 56µM.
For CCOC(=O)c1cnc(Nc2ccc(C)cc2)c2ccccc12 the results were ALOX12 inh inactive.
Cc1c(C(=O)N2CCCCC2)oc2ccc(Br)cc12 was read as EPAC1 antagonist inactive, EPAC2 antag inconclusive, EPAC1 ag inconclusive, USP1-UAF1 inh inactive, ALOX12 inh inconclusive and EPAC2 agonist inactive.
`N#Cc1c(-c2ccncc2)c2c([nH]c1=S)CCCC2` gave EPAC1 antagonist inactive, EPAC2 antag inactive, EPAC1 ag inactive, USP1-UAF1 inh inactive, ALOX12 inh 20µM and EPAC2 agonist inactive.
Screening CC1=C(C(=O)OCc2ccccc2)C(c2ccc(C(C)(C)C)cc2)NC(=O)N1CCCCCC(=O)O (centres undefined) returned EPAC1 antagonist inactive, EPAC2 antag 15.8µM, EPAC1 ag inactive, USP1-UAF1 inh inactive, ALOX12 inh 25.1µM and EPAC2 agonist inactive.
`O=C(O)c1cccc(N2C(=O)/C(=C/c3ccc(SCc4ccc(Cl)cc4)o3)SC2=S)c1` gave EPAC1 antagonist inactive, EPAC2 antag inactive, EPAC1 ag inactive, USP1-UAF1 inh inconclusive, ALOX12 inh 3.5µM and EPAC2 agonist inactive.
CCN1/C(=C/C=C/c2sc3ccccc3[n+]2CC)Sc2ccccc21 was read as EPAC1 antagonist inactive, EPAC2 antag inactive, EPAC1 ag inactive, USP1-UAF1 inh inconclusive, ALOX12 inh inactive[12.5 µM] and EPAC2 agonist inactive.
COc1ccccc1C(CC(=O)NCCc1ccccc1)c1c[nH]c2ccccc12 (centres undefined) was read as ALOX12 inh inactive.
`COc1cc(OC)cc(C(=O)N2CCC3(CC2)NC(=O)N(c2cccc(F)c2)N3)c1` gave ALOX12 inh 2.8µM.
`O=C(c1ccco1)N1CCN(CCCCOc2cccc3ccccc23)CC1` gave EPAC1 antagonist inactive, EPAC2 antag inactive, EPAC1 ag inactive, USP1-UAF1 inh inconclusive, ALOX12 inh 44.7µM and EPAC2 agonist inactive.
`Cc1ccc2c(CSc3nnc(NCC(C)C)s3)cc(=O)oc2c1` gave ALOX12 inh 18µM.
COc1ccc(-n2c(=S)[nH]c3[nH]ncc3c2=O)cc1 was read as EPAC1 antagonist inactive, EPAC2 antag inactive, EPAC1 ag inactive, USP1-UAF1 inh inactive, ALOX12 inh inactive and EPAC2 agonist inactive.
Screening CCN(CC)C(CNS(=O)(=O)c1ccccc1)c1ccsc1 (centres undefined) returned ALOX12 inh inactive.
CC1Sc2ccc(C(=O)Nc3nc(-c4cccnc4)cs3)cc2NC1=O (centres undefined) was read as ALOX12 inh inactive.
CC[n+]1ccccc1/C=C/Nc1ccccc1 was read as EPAC1 antagonist inactive, EPAC2 antag inactive, EPAC1 ag inactive, USP1-UAF1 inh inactive, ALOX12 inh inconclusive and EPAC2 agonist inactive.
Screening CC(NC(=O)c1cncc(Br)c1)C12CC3CC(CC(C3)C1)C2 (centres undefined) returned ALOX12 inh inactive.
`Cc1ccc(/C=C2\SC(=S)N(Cc3ccccc3)C2=O)o1` gave EPAC1 antagonist inactive, EPAC2 antag inactive, EPAC1 ag inactive, USP1-UAF1 inh inactive, ALOX12 inh 45µM and EPAC2 agonist inactive.
Screening CCc1nc2ccccc2n1CCCCOc1cccc(C)c1 returned USP1-UAF1 inh inactive and ALOX12 inh 39.8µM.
`COc1ccccc1Nc1nc(-c2ccc3c(c2)CC(C)N3S(C)(=O)=O)cs1` (centres undefined) gave ALOX12 inh 40µM.
Screening CCCn1c(N)c(N(CCOC)C(=O)c2cccnc2OCC)c(=O)[nH]c1=O returned ALOX12 inh 16µM.
